Measured values as given in PubChem BioAssay (NCATS).
Records with an inconclusive call do not appear. Entries that show only a call come without a potency. A number with no mark means an inactive call. Activity calls are given as the source filed them. The call rests on the fitted dose curve; in most records, active means well fitted curve in the direction sought with a large enough effect; inconclusive means small, poorly fitted or top-dose-only effect, or another doubt; inactive means no such curve, though single readings can be large; an effect the other way counts as inactive or inconclusive.

Legend:
CRL-7250 = normal cell line; assay: Cytotoxic Profiling of Annotated Libraries Using Quantitative High-Throughput Screening (AID 1296008); conditions: Five cell lines viability, CellTiter-Glo ATP luminescence, 48-72 h; max response: hits give low values; further: nearly all actives have a fitted effect of over 60% in size
Outline: (§1)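 Cytotoxicity was measured as CellTiter-Glo ATP luminescence, read after 10 min at room temperature. Compound treatment of the cells lasted 48 or 72 hr at 37 degrees Celsius in a qHTS format.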

HEK293 = assay: as above; conditions: Five cell lines viability, CellTiter-Glo ATP luminescence, 48-72 h; max response: hits give low values
Outline: as §1

HaCat [1] = assay: as above; conditions: Five cell lines viability, CellTiter-Glo ATP luminescence, 48-72 h; max response: hits give low values
Outline: as §1

KB-3-1 = assay: as above; conditions: Five cell lines viability, CellTiter-Glo ATP luminescence, 48-72 h; max response: hits give low values
Outline: as §1

NIH3T3 [2] = assay: as above; conditions: Five cell lines viability, CellTiter-Glo ATP luminescence, 48-72 h; max response: hits give low values
Outline: as §1

HACAT [3] = assay: qHTS assay to identify novel small-molecules to repurpose for Merkel cell carcinoma treatment (AID 1296009); conditions: MCC and control cell lines, CellTiter-Glo viability, 72 h; at 44.8 µM (top of the series) unless noted; further: nearly all actives have a fitted effect of over 60% in size
Outline: (§2)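 72 hr, 37 degree celsius; NPC 8-pt / MIPE 11-pt dose response; compound pinned in DMSO; CellTiter-Glo, 10 min RT, luminescence; normalized to no-cell and DMSO controls.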

HEK293T = assay: as above; conditions: MCC and control cell lines, CellTiter-Glo viability, 72 h; series mostly up to 44.8 µM
Outline: as §2

C33A = assay: Primary qHTS to identify gynecologic anti-cancer compounds using libraries of approved drugs and bioactive compounds (AID 1345084); conditions: Gynecologic cancer cell panel viability, ATPlite luminescence, 48 h; series mostly up to 57.5 µM; further: nearly all actives have a fitted effect of over 55% in size; further: potency means the concentration at half of the fitted maximal effect
Outline: (§3)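 48 h compound exposure at 37 C, 5% CO2; five-point qHTS. ATPlite luminescence readout of cell ATP.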

CAOV3 = assay: as above; conditions: Gynecologic cancer cell panel viability, ATPlite luminescence, 48 h; series mostly up to 57.5 µM
Outline: as §3

CASKI = assay: as above; conditions: Gynecologic cancer cell panel viability, ATPlite luminescence, 48 h; series mostly up to 57.5 µM
Outline: as §3

Es-2 = assay: as above; conditions: Gynecologic cancer cell panel viability, ATPlite luminescence, 48 h; series mostly up to 57.5 µM
Outline: as §3

HeLa = assay: as above; conditions: Gynecologic cancer cell panel viability, ATPlite luminescence, 48 h; series mostly up to 57.5 µM
Outline: as §3

NIH3T3 [4] = assay: qHTS assay to identify novel small-molecules to repurpose for Merkel cell carcinoma treatment (AID 1296009); conditions: MCC and control cell lines, CellTiter-Glo viability, 72 h; at 44.8 µM (top of the series) unless noted; further: nearly all actives have a fitted effect of over 60% in size
Outline: as §2

SMILES: COC(=O)c1ccc(O[C@@H]2O[C@H](CO)[C@@H](O)[C@H](O)[C@H]2O)c(OC)c1
- max response (CRL-7250): -0.304%
- outcome (HEK293): inactive
- outcome (HaCat [1]): inactive
- max response (KB-3-1): 4.82%
- outcome (NIH3T3 [2]): inactive
- outcome (HACAT [3]): inactive
- Potency (HEK293T): inactive
- Potency (C33A): inactive
- Potency (CAOV3): inactive
- Potency (CASKI): inactive
- Potency (Es-2): inactive
- Potency (HeLa): inactive

SMILES: COC1CCCC/C(C)=C/C2C=C(C)C(C)C3C(CC(C)C)NC(=O)C23C(=O)C1 (stereo unspecified)
- outcome (CRL-7250): inactive
- outcome (HEK293): inactive
- outcome (HaCat [1]): inactive
- max response (KB-3-1): 5.18%
- outcome (NIH3T3 [2]): inactive
- outcome (HACAT [3]): inactive [at 17.4 µM]
- Potency (HEK293T): inactive
- outcome (NIH3T3 [4]): inactive [at 17.4 µM]
- Potency (C33A): inactive
- Potency (CASKI): inactive
- Potency (HeLa): inactive

SMILES: CCOc1ccc(C(Nc2ccccn2)c2ccc3ccc(C)nc3c2O)cc1C (stereo unspecified)
- outcome (CRL-7250): inactive
- outcome (HEK293): inactive
- outcome (HaCat [1]): inactive
- max response (KB-3-1): -0.87%
- max response (NIH3T3 [2]): -16.7%
- outcome (HACAT [3]): inactive
- Potency (HEK293T): inactive
- Potency (C33A): inactive
- Potency (CAOV3): inactive
- Potency (CASKI): inactive
- Potency (Es-2): inactive
- Potency (HeLa): inactive

SMILES: C=CCc1ccc(O[C@@H]2O[C@H](CO)[C@@H](O)[C@H](O)[C@H]2O)c(OC)c1
- max response (CRL-7250): -5.9%
- outcome (HEK293): inactive
- outcome (HaCat [1]): inactive
- outcome (KB-3-1): inactive
- outcome (NIH3T3 [2]): inactive
- outcome (HACAT [3]): inactive
- Potency (HEK293T): inactive
- outcome (NIH3T3 [4]): inactive
- Potency (C33A): inactive
- Potency (CASKI): inactive
- Potency (Es-2): inactive
- Potency (HeLa): inactive

SMILES: CC/C=C/CC1=C(CCCCCCCC(=O)O)CCC1=O
- max response (CRL-7250): 0.164%
- outcome (HEK293): inactive
- outcome (HaCat [1]): inactive
- max response (KB-3-1): 0.0316%
- max response (NIH3T3 [2]): -0.116%
- outcome (HACAT [3]): inactive
- Potency (HEK293T): inactive
- Potency (C33A): inactive
- Potency (CAOV3): inactive
- Potency (CASKI): inactive
- Potency (Es-2): inactive
- Potency (HeLa): inactive

SMILES: Clc1ccc2c(c1)C1=NCCN1c1c(-c3noc(C4CC4)n3)ncn1-2
- outcome (CRL-7250): inactive
- outcome (HEK293): inactive
- outcome (HaCat [1]): inactive
- outcome (KB-3-1): inactive
- outcome (NIH3T3 [2]): inactive
- outcome (HACAT [3]): inactive
- Potency (HEK293T): inactive
- outcome (NIH3T3 [4]): inactive
- Potency (C33A): inactive
- Potency (CASKI): inactive
- Potency (Es-2): inactive
- Potency (HeLa): 3.16 µM (active)

SMILES: Oc1ccc([C@H]2COc3cc(O)ccc3C2)cc1
- outcome (CRL-7250): inactive
- outcome (HEK293): inactive
- outcome (HaCat [1]): inactive
- max response (KB-3-1): 0.946%
- max response (NIH3T3 [2]): 3.41%
- outcome (HACAT [3]): inactive
- Potency (HEK293T): inactive
- Potency (C33A): inactive
- Potency (CAOV3): inactive
- Potency (CASKI): inactive
- Potency (Es-2): inactive

SMILES: CC1(C)CC2C3=CCC4C5(C)CCC(OC6OC(C(=O)O)C(O)C(O)C6OC6OC(CO)C(O)C(O)C6OC6OC(CO)C(O)C(O)C6O)C(C)(CO)C5CCC4(C)C3(C)CCC2(C)C(OC2OCC(O)C(OC3OC(CO)C(O)C(O)C3O)C2O)C1O (stereo unspecified)
- max response (CRL-7250): 2.95%
- outcome (HEK293): inactive
- outcome (HaCat [1]): inactive
- max response (KB-3-1): 5.61%
- max response (NIH3T3 [2]): -17.3%
- outcome (HACAT [3]): inactive [at 9.27 µM]
- outcome (HEK293T): inactive [at 9.27 µM]
- activity change, negative = cytotoxicity (C33A): 8.44% [at 6.55 µM]
- activity change, negative = cytotoxicity (CAOV3): 13.1% [at 6.55 µM]
- activity change, negative = cytotoxicity (CASKI): 6.12% [at 6.55 µM]
- activity change, negative = cytotoxicity (Es-2): 1.46% [at 6.55 µM]
- activity change, negative = cytotoxicity (HeLa): -0.393% [at 6.55 µM]

SMILES: CC(=O)OC[C@]12[C@H](OC(C)=O)C(=O)[C@@H]3[C@@H](OC(C)=O)[C@@]14O[C@@]3(C)COC(=O)c1cccnc1[C@@H](C)[C@H](C)C(=O)O[C@@H]([C@H](OC(C)=O)[C@@H]2OC(C)=O)[C@]4(C)O
- max response (CRL-7250): 2.64%
- outcome (HEK293): inactive
- outcome (HaCat [1]): inactive
- outcome (KB-3-1): inactive
- max response (NIH3T3 [2]): -8.22%
- outcome (HACAT [3]): inactive [at 17.4 µM]
- Potency (HEK293T): inactive
- Potency (C33A): inactive
- Potency (CAOV3): inactive
- Potency (CASKI): inactive
- Potency (Es-2): inactive
- Potency (HeLa): inactive

SMILES: COC(=O)C1=C[C@@H](O)[C@@H](O)[C@H](O[C@@H]2O[C@H](COC(=O)/C=C/c3ccccc3)[C@@H](O)[C@H](O)[C@H]2O)C1
- outcome (CRL-7250): inactive
- outcome (HEK293): inactive
- outcome (HaCat [1]): inactive
- max response (KB-3-1): 3.55%
- outcome (NIH3T3 [2]): inactive
- outcome (HACAT [3]): inactive [at 17.4 µM]
- Potency (HEK293T): inactive
- outcome (NIH3T3 [4]): inactive [at 17.4 µM]
- Potency (C33A): inactive
- Potency (CASKI): inactive
- Potency (Es-2): inactive
- Potency (HeLa): inactive

SMILES: CCOC(=O)[C@H]1O[C@@H]1C(=O)N[C@@H](CC(C)C)C(=O)NCCC(C)C
- outcome (CRL-7250): inactive
- outcome (HEK293): inactive
- outcome (HaCat [1]): inactive
- outcome (KB-3-1): inactive
- max response (NIH3T3 [2]): -2.92%
- outcome (HACAT [3]): inactive
- Potency (HEK293T): inactive
- Potency (C33A): inactive
- Potency (CAOV3): inactive
- Potency (CASKI): inactive
- Potency (Es-2): inactive
- Potency (HeLa): inactive

SMILES: CC1=CC2(O)/C=C/C(C)(O)CC(O)/C=C/C(=O)OC23C(=O)NC(CC(C)C)C3C1C (stereo unspecified)
- max response (CRL-7250): -2.92%
- outcome (HEK293): inactive
- outcome (HaCat [1]): inactive
- max response (KB-3-1): -3.67%
- outcome (NIH3T3 [2]): inactive
- outcome (HACAT [3]): inactive [at 17.4 µM]
- Potency (HEK293T): inactive
- Potency (C33A): inactive
- Potency (CAOV3): inactive
- Potency (CASKI): inactive
- Potency (Es-2): inactive
- Potency (HeLa): inactive

SMILES: C(#Cc1cccc(CN2CCOCC2)c1)CCN1CCCCC1
- max response (CRL-7250): -3.48%
- outcome (HEK293): inactive
- outcome (HaCat [1]): inactive
- max response (KB-3-1): 2.31%
- max response (NIH3T3 [2]): 1.81%
- outcome (HACAT [3]): inactive
- Potency (HEK293T): inactive
- Potency (C33A): inactive
- Potency (CAOV3): inactive
- Potency (CASKI): inactive
- Potency (Es-2): inactive
- Potency (HeLa): inactive

SMILES: C=C(C(=O)O)C1CCC(C)C2CCC(=O)OC2(C)C1 (stereo unspecified)
- max response (CRL-7250): 4.24%
- outcome (HEK293): inactive
- outcome (HaCat [1]): inactive
- max response (KB-3-1): 6.53%
- max response (NIH3T3 [2]): 0.163%
- outcome (HACAT [3]): inactive
- Potency (HEK293T): inactive
- Potency (C33A): inactive
- Potency (CAOV3): inactive
- Potency (CASKI): inactive
- Potency (Es-2): inactive
- Potency (HeLa): inactive
